Results taken from the supplement of paper PMC8728848.
This is one part of a sample in which the strongest signals are shown more often than they occur.

Experiments:
Assay in all cases: glycan array binding signal (z-score within array); higher = stronger binding
Details in all cases: glycan notation: IUPAC condensed, linker removed
[1] = biological target: Fuc(a1-2)Gal(b1-4)GlcNAc(b1-3)Gal(b1-4)GlcNAc
Outline: (§1)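 Columns mapping to the same glycan were averaged after glycan names were converted to IUPAC-condensed notation. The data come from 3228 arrays in the Consortium for Functional Glycomics database, limited to those with an available protein sequence. Binding is reported as a within-array Z-score averaged across arrays of one protein sequence and across linkers.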

[2] = biological target: Fuc(a1-2)Gal(b1-4)GlcNAc(b1-6)GalNAc
Outline: as §1

[3] = biological target: Fuc(a1-2)[GalNAc(a1-3)]Gal
Outline: as §1

[4] = biological target: Fuc(a1-2)[GalNAc(a1-3)]Gal(b1-3)GalNAc(b1-3)Gal(a1-4)Gal(b1-4)Glc
Outline: as §1

[5] = biological target: Fuc(a1-2)[GalNAc(a1-3)]Gal(b1-4)[Fuc(a1-3)]GlcNAc
Outline: as §1

[6] = biological target: Fuc(a1-3)[Gal3S(b1-4)]GlcNAc6S
Outline: as §1

[7] = biological target: Gal(a1-3)Gal(b1-4)GlcNAc(b1-6)GalNAc
Outline: as §1

[8] = biological target: Gal(a1-3)[Gal(a1-4)]Gal(b1-4)GlcNAc
Outline: as §1

[9] = biological target: Gal(b1-3)GlcNAc(a1-3)Gal(b1-4)GlcNAc
Outline: as §1

[10] = biological target: Gal(b1-3)GlcNAc(b1-2)Man(a1-3)[Gal(b1-3)GlcNAc(b1-2)Man(a1-6)]Man(b1-4)GlcNAc(b1-4)GlcNAc
Outline: as §1

[11] = biological target: Gal(b1-3)GlcNAc(b1-2)Man(a1-3)[GlcNAc(b1-4)][Gal(b1-3)GlcNAc(b1-2)Man(a1-6)]Man(b1-4)GlcNAc(b1-4)GlcNAc
Outline: as §1

[12] = biological target: Gal(b1-3)[GlcNAc(b1-6)]GalNAc
Outline: as §1

Gal(b1-4)GlcNAc(b1-2)Man = biological target: Gal(b1-4)GlcNAc(b1-2)Man
Outline: as §1

[13] = biological target: Gal(b1-4)GlcNAc(b1-2)Man(a1-3)Man(b1-4)GlcNAc(b1-4)GlcNAc
Outline: as §1

[14] = biological target: Gal(b1-4)GlcNAc(b1-2)Man(a1-3)[Man(a1-6)]Man(b1-4)GlcNAc(b1-4)GlcNAc
Outline: as §1

[15] = biological target: Gal(b1-4)GlcNAc(b1-3)Gal(b1-4)GlcNAc(b1-2)[Gal(b1-4)GlcNAc(b1-3)Gal(b1-4)GlcNAc(b1-6)]Man(a1-6)[Gal(b1-4)GlcNAc(b1-3)Gal(b1-4)GlcNAc(b1-2)Man(a1-3)]Man(b1-4)GlcNAc(b1-4)GlcNAc
Outline: as §1

[16] = biological target: Gal(b1-4)GlcNAc(b1-3)Gal(b1-4)GlcNAc(b1-3)Gal(b1-4)GlcNAc(b1-3)Gal(b1-4)GlcNAc(b1-3)Gal(b1-4)GlcNAc(b1-2)Man(a1-3)[Gal(b1-4)GlcNAc(b1-3)Gal(b1-4)GlcNAc(b1-3)Gal(b1-4)GlcNAc(b1-3)Gal(b1-4)GlcNAc(b1-3)Gal(b1-4)GlcNAc(b1-2)Man(a1-6)]Man(b1-4)GlcNAc(b1-4)GlcNAc
Outline: as §1

[17] = biological target: Gal(b1-4)GlcNAc(b1-3)Gal(b1-4)GlcNAc(b1-3)Gal(b1-4)GlcNAc(b1-3)Gal(b1-4)GlcNAc(b1-3)Gal(b1-4)GlcNAc(b1-2)[Gal(b1-4)GlcNAc(b1-3)Gal(b1-4)GlcNAc(b1-3)Gal(b1-4)GlcNAc(b1-3)Gal(b1-4)GlcNAc(b1-3)Gal(b1-4)GlcNAc(b1-6)]Man(a1-6)[Gal(b1-4)GlcNAc(b1-3)Gal(b1-4)GlcNAc(b1-3)Gal(b1-4)GlcNAc(b1-3)Gal(b1-4)GlcNAc(b1-3)Gal(b1-4)GlcNAc(b1-2)Man(a1-3)]Man(b1-4)GlcNAc(b1-4)[Fuc(a1-6)]GlcNAc
Outline: as §1

[18] = biological target: Gal(b1-4)GlcNAc(b1-6)GalNAc
Outline: as §1

Gal3S(b1-4)Glc = biological target: Gal3S(b1-4)Glc
Outline: as §1

Gal3S6S(b1-4)GlcNAc = biological target: Gal3S6S(b1-4)GlcNAc
Outline: as §1

Gal6S(b1-4)GlcNAc6S = biological target: Gal6S(b1-4)GlcNAc6S
Outline: as §1

GalNAc(a1-3)GalNAc = biological target: GalNAc(a1-3)GalNAc
Outline: as §1

Glc(a1-6)Glc(a1-6)Glc = biological target: Glc(a1-6)Glc(a1-6)Glc
Outline: as §1

[19] = biological target: GlcNAc(b1-2)Gal(b1-3)GalNAc
Outline: as §1

[20] = biological target: GlcNAc(b1-2)Man(a1-3)[GlcNAc(b1-2)Man(a1-6)]Man(b1-4)GlcNAc(b1-4)[Fuc(a1-6)]GlcNAc
Outline: as §1

[21] = biological target: GlcNAc(b1-2)[GlcNAc(b1-4)]Man(a1-3)[GlcNAc(b1-4)][GlcNAc(b1-2)Man(a1-6)]Man(b1-4)GlcNAc(b1-4)GlcNAc
Outline: as §1

[22] = biological target: GlcNAc(b1-3)Gal(b1-4)GlcNAc(b1-2)[GlcNAc(b1-3)Gal(b1-4)GlcNAc(b1-6)]Man(a1-6)[GlcNAc(b1-3)Gal(b1-4)GlcNAc(b1-2)Man(a1-3)]Man(b1-4)GlcNAc(b1-4)GlcNAc
Outline: as §1

[23] = biological target: GlcNAc(b1-3)Gal(b1-4)GlcNAc(b1-3)Gal(b1-4)GlcNAc(b1-2)[GlcNAc(b1-3)Gal(b1-4)GlcNAc(b1-3)Gal(b1-4)GlcNAc(b1-6)]Man(a1-6)[GlcNAc(b1-3)Gal(b1-4)GlcNAc(b1-3)Gal(b1-4)GlcNAc(b1-2)Man(a1-3)]Man(b1-4)GlcNAc(b1-4)[Fuc(a1-6)]GlcNAc
Outline: as §1

[24] = biological target: GlcNAc(b1-3)Gal(b1-4)GlcNAc(b1-6)[Gal(b1-3)]GalNAc
Outline: as §1

[25] = biological target: GlcNAc(b1-4)GlcNAc(b1-4)GlcNAc
Outline: as §1

[26] = biological target: Man(a1-2)Man(a1-3)[Man(a1-2)Man(a1-6)]Man(a1-6)[Man(a1-2)Man(a1-2)Man(a1-3)]Man(b1-4)GlcNAc(b1-4)GlcNAc
Outline: as §1

Man(a1-6)Man = biological target: Man(a1-6)Man
Outline: as §1

[27] = biological target: Neu5Ac(a2-3)Gal(b1-3)]Neu5Ac(a2-3)Gal(b1-4)]GlcNAc
Outline: as §1

[28] = biological target: Neu5Ac(a2-3)Gal(b1-4)GlcNAc(b1-2)Man
Outline: as §1

[29] = biological target: Neu5Ac(a2-3)Gal(b1-4)GlcNAc(b1-3)Gal(b1-4)GlcNAc(b1-6)[Gal(b1-3)]GalNAc
Outline: as §1

[30] = biological target: Neu5Ac(a2-3)Gal(b1-4)GlcNAc(b1-6)GalNAc
Outline: as §1

[31] = biological target: Neu5Ac(a2-3)Gal(b1-4)GlcNAc(b1-6)[Gal(b1-3)]GalNAc
Outline: as §1

[32] = biological target: Neu5Ac(a2-3)Gal(b1-4)GlcNAc6S
Outline: as §1

[33] = biological target: Neu5Ac(a2-3)Gal(b1-4)[Fuc(a1-3)]GlcNAc(b1-3)Gal(b1-4)GlcNAc
Outline: as §1

[34] = biological target: Neu5Ac(a2-3)Gal(b1-4)[Fuc(a1-3)]GlcNAc6S
Outline: as §1

Neu5Ac(a2-3)GalNAc = biological target: Neu5Ac(a2-3)GalNAc
Outline: as §1

[35] = biological target: Neu5Ac(a2-3)GalNAc(b1-4)GlcNAc
Outline: as §1

[36] = biological target: Neu5Ac(a2-6)Gal(b1-4)GlcNAc(b1-2)Man(a1-3)Man(b1-4)GlcNAc(b1-4)GlcNAc
Outline: as §1

[37] = biological target: Neu5Ac(a2-6)Gal(b1-4)GlcNAc(b1-3)Gal(b1-3)GlcNAc
Outline: as §1

[38] = biological target: Neu5Ac(a2-6)Gal(b1-4)GlcNAc(b1-3)Gal(b1-4)[Fuc(a1-3)]GlcNAc(b1-3)Gal(b1-4)[Fuc(a1-3)]GlcNAc
Outline: as §1

[39] = biological target: Neu5Ac(a2-6)Gal(b1-4)GlcNAc(b1-3)[Neu5Ac(a2-6)Gal(b1-4)GlcNAc(b1-6)]GalNAc
Outline: as §1

[40] = biological target: Neu5Ac(a2-6)Gal(b1-4)GlcNAc(b1-6)[Gal(b1-3)GlcNAc(b1-3)]Gal(b1-4)Glc
Outline: as §1

[41] = biological target: Neu5Ac(a2-8)Neu5Ac(a2-8)Neu5Ac
Outline: as §1

Neu5Ac(b2-6)GalNAc = biological target: Neu5Ac(b2-6)GalNAc
Outline: as §1

[42] = biological target: Neu5Gc(a2-3)Gal(b1-4)GlcNAc(b1-3)Gal(b1-4)GlcNAc(b1-2)Man(a1-3)[Neu5Gc(a2-3)Gal(b1-4)GlcNAc(b1-3)Gal(b1-4)GlcNAc(b1-2)Man(a1-6)]Man(b1-4)GlcNAc(b1-4)GlcNAc
Outline: as §1

[43] = biological target: Neu5Gc(b2-6)Gal(b1-4)GlcNAc
Outline: as §1

B1: EULS2 M4 (Oryza sativa) (protein)
chain: MVYCRANPNYAMTARNGAVVLAPANPKDEYQHWIKDMRWSTSIKDEEGYPAFALVNKATGQAIKHSLGQSHPVRLVPYNPEVMDESVLWTESRDVGNGFRCIRMVNNIYLNFDAFHGDKYHGGVRDGTDIVLWKWCEGDSLRWKIQPYYILEQKLISEEDLNSAVDHHHHHH
glycan array binding signal (z-score) [1]: -0.01 | glycan array binding signal (z-score) [2]: -0.469 | glycan array binding signal (z-score) [3]: -0.348 | glycan array binding signal (z-score) [4]: -0.473 | glycan array binding signal (z-score) [5]: -0.416 | glycan array binding signal (z-score) [6]: -0.356 | glycan array binding signal (z-score) [7]: 0.31 | glycan array binding signal (z-score) [8]: 7 | glycan array binding signal (z-score) [9]: -0.21 | glycan array binding signal (z-score) [10]: -0.259 | glycan array binding signal (z-score) [11]: 4.91 | glycan array binding signal (z-score) [12]: -0.511 | glycan array binding signal (z-score) (Gal(b1-4)GlcNAc(b1-2)Man): -0.202 | glycan array binding signal (z-score) [13]: 2.57 | glycan array binding signal (z-score) [14]: 7.18 | glycan array binding signal (z-score) [15]: 6.97 | glycan array binding signal (z-score) [16]: -0.273 | glycan array binding signal (z-score) [17]: 4.92 | glycan array binding signal (z-score) [18]: -0.124 | glycan array binding signal (z-score) (Gal3S(b1-4)Glc): 0.203 | glycan array binding signal (z-score) (Gal3S6S(b1-4)GlcNAc): -0.485 | glycan array binding signal (z-score) (Gal6S(b1-4)GlcNAc6S): -0.349 | glycan array binding signal (z-score) (GalNAc(a1-3)GalNAc): -0.218 | glycan array binding signal (z-score) (Glc(a1-6)Glc(a1-6)Glc): 0.287 | glycan array binding signal (z-score) [19]: -0.527 | glycan array binding signal (z-score) [20]: -0.215 | glycan array binding signal (z-score) [21]: -0.288 | glycan array binding signal (z-score) [22]: 0.417 | glycan array binding signal (z-score) [23]: -0.364 | glycan array binding signal (z-score) [24]: -0.431 | glycan array binding signal (z-score) [25]: -0.101 | glycan array binding signal (z-score) [26]: -0.4 | glycan array binding signal (z-score) (Man(a1-6)Man): 0.713 | glycan array binding signal (z-score) [27]: -0.232 | glycan array binding signal (z-score) [28]: 7.63 | glycan array binding signal (z-score) [29]: -0.233 | glycan array binding signal (z-score) [30]: -0.226 | glycan array binding signal (z-score) [31]: -1.27 | glycan array binding signal (z-score) [32]: 4.39 | glycan array binding signal (z-score) [33]: 0.35 | glycan array binding signal (z-score) [34]: -0.364 | glycan array binding signal (z-score) (Neu5Ac(a2-3)GalNAc): 0.083 | glycan array binding signal (z-score) [35]: 0.042 | glycan array binding signal (z-score) [36]: -0.572 | glycan array binding signal (z-score) [37]: 2.81 | glycan array binding signal (z-score) [38]: 4.01 | glycan array binding signal (z-score) [39]: 7.46 | glycan array binding signal (z-score) [40]: -0.428 | glycan array binding signal (z-score) [41]: -0.325 | glycan array binding signal (z-score) (Neu5Ac(b2-6)GalNAc): 0.656 | glycan array binding signal (z-score) [42]: -0.344 | glycan array binding signal (z-score) [43]: -0.504
